Data reported in article PMC4336329 (PLoS ONE, 2015).
In all, about 310,000 compounds went through this assay and about 14,000 (4.5%) showed an effect of 50% or more. Effects have a minus sign here. The sample holds strong results, similar compounds and a random draw of the others, so the mix is not that of the screen.

Each compound was assayed against human ether-à-go-go-related gene (hERG) potassium channel (human, UniProt Q12809) (assay: primary screen, population patch clamp on CHO cells stably expressing hERG; higher = less effect of the substance).
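Note: peak tail current of the secondary pulse compared with the same well before compound.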

Sequence of human ether-à-go-go-related gene (hERG) potassium channel (Q12809 whole entry, looked up): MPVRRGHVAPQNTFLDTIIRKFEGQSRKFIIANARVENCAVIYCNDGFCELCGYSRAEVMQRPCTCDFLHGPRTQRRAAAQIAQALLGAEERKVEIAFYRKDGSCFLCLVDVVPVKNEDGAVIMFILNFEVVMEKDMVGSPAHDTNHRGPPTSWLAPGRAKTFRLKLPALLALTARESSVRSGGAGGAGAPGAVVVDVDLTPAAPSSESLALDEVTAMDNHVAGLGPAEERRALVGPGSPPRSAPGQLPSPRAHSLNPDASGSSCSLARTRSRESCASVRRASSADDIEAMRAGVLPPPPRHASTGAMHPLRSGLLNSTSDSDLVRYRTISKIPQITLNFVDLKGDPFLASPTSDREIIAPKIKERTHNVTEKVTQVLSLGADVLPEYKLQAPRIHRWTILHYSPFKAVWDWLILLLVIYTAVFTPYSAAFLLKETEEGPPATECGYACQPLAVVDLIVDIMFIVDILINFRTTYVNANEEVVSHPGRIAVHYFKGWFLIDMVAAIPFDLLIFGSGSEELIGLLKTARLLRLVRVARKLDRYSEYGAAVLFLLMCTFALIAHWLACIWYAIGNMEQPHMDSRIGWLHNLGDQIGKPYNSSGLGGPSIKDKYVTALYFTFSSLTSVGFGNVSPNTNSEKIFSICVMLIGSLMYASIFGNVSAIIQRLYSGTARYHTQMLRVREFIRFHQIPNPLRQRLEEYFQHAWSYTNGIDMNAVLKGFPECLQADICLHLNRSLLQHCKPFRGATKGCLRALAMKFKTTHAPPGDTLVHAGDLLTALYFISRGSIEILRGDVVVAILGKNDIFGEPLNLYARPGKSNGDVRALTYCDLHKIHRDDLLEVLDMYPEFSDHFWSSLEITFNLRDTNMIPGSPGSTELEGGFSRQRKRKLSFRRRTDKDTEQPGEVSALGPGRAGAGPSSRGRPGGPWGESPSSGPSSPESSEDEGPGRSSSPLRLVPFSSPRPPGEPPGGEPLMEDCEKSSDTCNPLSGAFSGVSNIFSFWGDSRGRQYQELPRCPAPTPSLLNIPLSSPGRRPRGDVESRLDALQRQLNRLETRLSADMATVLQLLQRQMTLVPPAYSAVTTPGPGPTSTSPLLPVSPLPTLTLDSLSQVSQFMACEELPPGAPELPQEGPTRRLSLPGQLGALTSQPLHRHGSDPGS

Row | SMILES | hERG current change (%, negative = inhibition) at 10uM
1 | COc1ccccc1-n1c(O)c(C=NCc2ccccn2)c2ccccc2c1=O | -8.58%
2 | CCN(CC(=O)NCc1ccc(Cl)cc1)C(=O)/C=C/c1ccccc1 | -46%
3 | O=C(Nc1cccc(F)c1)C1C2C=CC3(CN(CCCN4CCOCC4)C(=O)C13)O2 (centres unmarked) | -8.87%
4 | O=C(CCC1CCN(C(=O)c2ccco2)CC1)NCc1ccc(F)cc1 | -72.6%
5 | CCCCOc1cc(C(=O)NCCN(CC)CC)c2ccccc2n1 | -65.9%
6 | CN(CC(=O)Nc1ccc(S(=O)(=O)N2CCCC2)cc1)Cc1c(F)cccc1Cl | -7.41%
7 | CCN(CC)CCNC(=O)CCc1c(C)nc2c(c(C)nn2-c2ccc(C)cc2)c1C | -55.4%
8 | CCOc1ccc(/C=C(\C#N)C(=O)NCC2CCCO2)cc1OCC (centres unmarked) | -5.95%
9 | CCCCCn1c(C)c2c(OCC)cccc(=O)c2c1C | -69%
10 | OC(CNCCNc1ncccc1C(F)(F)F)Cn1ccc2ccccc21 (centres unmarked) | -45.3%
11 | Cc1cc(C)c(S(=O)(=O)NCC2CCC(C(=O)NCc3ccc4c(c3)OCO4)CC2)c(C)c1 (centres unmarked) | -1.15%
12 | Cc1ccccc1OCCCCn1c(CO)nc2ccccc21 | -45.1%
13 | Cc1nc([N+](=O)[O-])cn1CC(=O)c1ccc(F)cc1 | 10.5%
14 | O=C(CCC(=O)c1ccc(F)cc1)Nc1cccc(C(F)(F)F)c1 | 7.22%
15 | Cc1ccc(S(=O)(=O)CC(=O)Nc2ncc([N+](=O)[O-])s2)cc1 | 21.8%
16 | Cc1cc(C)c(C(=O)CSc2nnc(C)s2)c(C)c1 | 18.2%
17 | Cc1cc(C)c(C)c(S(=O)(=O)N2CCN(CC(=O)Nc3ccc([N+](=O)[O-])cc3)CC2)c1C | 15.4%
18 | Cc1cc2nc(-c3ccc4c(c3)CCC4)ccn2n1 | -2.72%
19 | O=C(Nc1cccc(Cl)c1)N1CCOCC1 | 20%
20 | COCCN(C(=O)C1CC1)c1nnc(-c2cccc(C)c2)s1 | -6.82%
21 | Cc1cc(-c2ccccc2)nc(SCc2ccc(C(=O)O)o2)n1 | -3.89%
22 | CCc1nc(N2CCN(C(=O)c3ccccc3)CC2)c(C#N)c2c1COC(C)(C)C2 | -46.5%
23 | COc1cc(C(=O)OCCCOC(=O)c2cc(OC)c(OC)c(OC)c2)cc(OC)c1OC | 0.241%
24 | CCOC(=O)N1CCN(c2nnc(-c3ccc(C)cc3)c3ccccc23)CC1 | -70.1%
25 | Cc1ccc(C(=O)O/N=C(\c2ccccc2)c2cccnc2)cc1 | -18.7%
26 | N/C(Cc1ccc([N+](=O)[O-])cc1)=N\OC(=O)c1ccccc1F | -35.6%
